From PubChem BioAssay
CHX counter: affects cycloheximide protein synthesis inhibition readout, counter-screen; cell reporter, cycloheximide protein synthesis inhibition counterscreen; max response, %; 300,000 compounds, 12% hits; AID 2314; in the data active = max response mostly above about 13%, no sharp cut-off; inactive = mostly below about 14%; also: read at 38.3 µM for the half of the compounds with a filed dose
FMDV inh: foot and mouth disease virus antiviral activity; 410,000 compounds, 1.2% hits; Potency, µM (highest dose often 57.9 µM), most hits filed as inhibitors; FMDV antiviral cell-based qHTS; AID 1159524; calls by dose curve; tested in HEK293T cells; also: read-out not given here; nearly all actives have a fitted effect of over 45% in size
Sm TGR inh: S. mansoni TGR enzyme inhibition. Q962Y6. purified TGR, DTNB reduction, TNB absorbance 405 nm. Potency, µM (titrated, usually from 114 µM), usual class: inhibitors. 360,000 compounds, 3% hits; active = well fitted inhibition curve with a large enough effect; inconclusive = small, poorly fitted or top-dose-only effect; inactive = no such curve, though single readings can be large or run the other way; also: nearly all actives have a fitted effect of over 60% in size
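Kinetic colorimetric format: TGR-catalysed, NADPH-driven DTNB reduction monitored via TNB absorbance. Enzyme dispensed at 20 nM; compound exposure 15 min at room temperature before reaction start.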
Shiga inhibitor: blocks Shiga toxin action in Vero cells | Vero cells, Shiga toxin protein synthesis inhibition reporter | inhibition, % at 38.7 µM | 290,000 compounds, 9.2% hits | AID 2315; in the data active = inhibition mostly above about 28%, no sharp cut-off; inactive = mostly below about 43%
Each line names hits and unclear results; the compound was inactive in the other large screens. Rows were chosen to be rich in hits. Some 12% of all compounds tested hit in one or more screens of this group.

c1cncc(-c2nnc(SCc3nc4ccccc4[nH]3)o2)c1	none
CC(=O)NC(=S)Nc1ccc(S(=O)(=O)N(C)Cc2ccccc2)cc1	FMDV inh 22µM
O=C(Nc1ccon1)c1csc2ccccc12	CHX counter 9.7
CC1CCN(CC(=O)c2ccc3c(c2)OCCO3)CC1	Sm TGR inh inconclusive
COc1cccc(NC(=O)Cn2c(=O)n(CCC(=O)NCc3ccccc3OC)c(=O)c3ccccc32)c1	none (no result: CHX counter, Shiga inhibitor)
COc1ccc(S(=O)(=O)N2CCC(N3CCN(Cc4ccc(F)cc4)C(=O)C3=O)CC2)cc1	none (no result: CHX counter, Shiga inhibitor)
COc1ccccc1NC(=O)CN1C(=O)C(c2ccc(F)cc2)=NC1(C)C	FMDV inh inconclusive (no result: CHX counter, Shiga inhibitor)
COC1=C/C(=C/c2c(N)n3c(nc2=O)sc2cc(S(C)(=O)=O)ccc23)C=CC1=O	none
COc1ccccc1NC(=O)CSc1nc2c(oc3ccccc32)c(=O)n1-c1ccc(C)cc1	none (no result: CHX counter, Shiga inhibitor)
CC(/C=N/NC(=O)c1ccc(Cn2cc([N+](=O)[O-])cn2)o1)=C\c1ccccc1	CHX counter 26.0, Shiga inhibitor 71.5
O=C(Cc1ccc(O)cc1)NC1CCCCCC1	CHX counter 42.1, Shiga inhibitor 68.9
Oc1ccccc1C1C=C(c2ccc3c(c2)OCO3)NC(c2cccc(Br)c2)N1 (centres undefined)	CHX counter 28, Shiga inhibitor 93 (no result: FMDV inh, Sm TGR inh)
Clc1cccc(CSc2nnc(C3CCNCC3)o2)c1	none (no result: CHX counter, Shiga inhibitor)
COc1ccccc1Cc1nc2ccccc2nc1SCC(=O)Nc1cccc(Cl)c1C	none (no result: CHX counter, Shiga inhibitor)
Cc1ccc(-c2cc(C(F)(F)F)n3nc(C(=O)NCC45CC6CC(CC(C6)C4)C5)cc3n2)cc1	none (no result: CHX counter, Shiga inhibitor)
COc1cccc(NC(=O)Cc2ccccc2)c1	none
CCN(CC)CCNC(=O)c1ccc(NC(=O)c2ccc(COc3ccccc3)cc2)cc1	CHX counter 29
O=C(Nc1ccc2c(c1)OCO2)C1CCN(S(=O)(=O)c2cccs2)CC1	CHX counter 8.4, Shiga inhibitor 42
CC(=O)c1cccc(NC(=O)N2CCCc3ccccc32)c1	CHX counter 21
NCCCCC(N)C(=O)NC(Cc1ccc(O)cc1)C(=O)NC(CCCCN)C(=O)O (centres undefined)	none (no result: CHX counter, Sm TGR inh, Shiga inhibitor)
Cc1[nH]c(=O)[nH]c(=O)c1/C=N/NC(=O)[C@@H](N)CC(C)C	CHX counter 16, Sm TGR inh inconclusive
Cc1ccc2[nH]c3c(c2c1)CN(C(=O)CN1CCN(C(=O)c2ccco2)CC1)CC3	none (no result: FMDV inh)
CCCc1cc(=O)[nH]c(SCc2nc(-c3ccccc3)no2)n1	none (no result: CHX counter, Shiga inhibitor)
O=C(NC(=S)Nc1cccnc1)c1cccc(Br)c1	CHX counter 17, Sm TGR inh 16µM, Shiga inhibitor 63
CCN(CC)S(=O)(=O)c1cc(C)ccc1NC(=S)Nc1cccnc1	Sm TGR inh 22µM
COc1ccc(Cl)cc1NC(=O)c1c(NCc2cccs2)sc2c1CCCC2	none (no result: CHX counter, Shiga inhibitor)
CC1CCCCN1C(=O)c1ccc2c(c1)N(Cc1ccc(Cl)cc1)C(=O)c1ccccc1S2=O (centres undefined)	none (no result: CHX counter, Shiga inhibitor)
CCC(CC)NC(=O)c1cccc(Oc2ccccc2)c1	Shiga inhibitor 31
CC(C)(C)CC(=O)Nc1nnc(CCc2ccccc2)s1	CHX counter 29.2
CCOC(=O)c1c(C)[nH]c(C(=O)OCc2ccccc2F)c1C	CHX counter 50, Shiga inhibitor 115
O=C(Nc1ccc(N2CCC(c3ccccc3)C2)c(C(=O)O)c1)c1ccc(Cl)cc1 (centres undefined)	none (no result: CHX counter, Shiga inhibitor)
Cc1ccc(CCNC(=O)c2cccc(Nc3nc4ccccc4nc3-n3nc(C)cc3C)c2)cc1	none (no result: CHX counter, Shiga inhibitor)
O=C(N/N=C\c1ccc2c(c1)OCO2)c1ccco1	CHX counter 28, Shiga inhibitor 59
O=C(CN1CCN(c2ccccn2)CC1)Nc1cc(F)ccc1F	none
COc1ccc(C(=O)Oc2ccc(/C=N/NC(=O)c3cccnc3)cc2OC)cc1	none (no result: CHX counter, Shiga inhibitor)
CCCC(=O)c1ccc(OC(=O)c2c(-c3ccccc3Cl)noc2C)cc1	none (no result: CHX counter, Shiga inhibitor)
O=C(CSc1ccncc1)NCC1Cc2cccc(-c3cncnc3)c2O1 (centres undefined)	none (no result: CHX counter, Sm TGR inh, Shiga inhibitor)
C=CCN(c1ccc(C(=O)Nc2ccc(C)cc2)cc1)S(C)(=O)=O	none
O=C(CN1CCN(c2ccccn2)CC1)Nc1ccc(F)cc1F	CHX counter 20, Shiga inhibitor 50
COC(=O)C1C(c2ccc(OC)c(OC)c2)NC(c2ccc(OC)c(OC)c2)C(C(=O)OC)S1(=O)=O (centres undefined)	Sm TGR inh 20µM (no result: FMDV inh)
FC(F)(F)c1cccc(-c2nc3nc(Cl)c(Cl)nc3[nH]2)c1	CHX counter 50, Shiga inhibitor 102
CC(=O)c1cccc(OCc2cc(C(=O)N3C[C@H]4CC[C@H]3C4)no2)c1	CHX counter 50.3, Shiga inhibitor 82.0
CCc1ccc(-c2nc(CS(=O)CC(=O)NCc3ccco3)c(C)o2)cc1 (centres undefined)	Sm TGR inh 40µM
Nc1ccc(C(=O)Oc2ccc([N+](=O)[O-])cc2)c(O)c1	Sm TGR inh 28µM (no result: FMDV inh)
COc1cc(/C=C/c2nc3cc(Cl)ccc3c(=O)n2-c2ccc(C)cc2C)cc(OC)c1OC	none (no result: CHX counter, Shiga inhibitor)
COC(=O)CCc1c(C)nn(-c2ccccc2)c1C	CHX counter 25, Shiga inhibitor 64
CC(=O)c1cc2c(cc1N/C(=N/S(=O)(=O)c1ccc(F)cc1)c1ccccc1)OCO2	none (no result: CHX counter, Shiga inhibitor)
C/C(=N/Nc1ccccc1C(=O)O)c1cccs1	CHX counter 19.6
O=C(CCN1C(=O)/C(=C\C=C\c2ccccc2)SC1=S)Nc1ccc(C(=O)O)cc1	CHX counter 14.9
O=C(O)c1cnc2ccccc2n1	none
Cc1cnc(C(=O)Nc2nnc(C)s2)cn1	none
CCN1CCN(CCCNC(=O)CS(=O)(=O)Cc2nc(-c3cccc(OC)c3)oc2C)CC1	none
O=C1CC(c2ccccc2Cl)=NN(c2ncnc3ccccc23)C1=O	CHX counter 41, Shiga inhibitor 94
CC(C)(C)OC(=O)N1CCC(c2c(C(=O)NCCN3CCc4ccccc4C3)cnn2-c2ccc(F)cc2)CC1	none (no result: CHX counter, Shiga inhibitor)
C/C(=N\NC(=O)c1cc(C)[nH]n1)C(C)(C)C	none
CC(/C=C/c1ccco1)=N\NC(=O)COc1ccc(C)c(C)c1	Sm TGR inh 7.1µM
CCCNCc1cc(OC)c(OCC(=O)Nc2ccccc2)cc1Br	none
CCn1nc(C)c(Br)c1-c1nc(-c2cccc(C)c2)no1	none
C=CCSc1ncc(-c2ccccc2)cn1	CHX counter 35.2, Shiga inhibitor 62.8
